Test in all cases: DAPPL (digital affinity profiling via proximity ligation, sequencing); 10 mM Tris-HCl pH 7.5, 50 mM NaCl, 1 mM DTT, 4% glycerol, room temperature, 30 min; GST-TFs on glutathione beads, 16-mer random dsDNA library, 0.1% formaldehyde crosslink after washing; high values mean tight binding
In one assay the target is T1, FLI1 (Homo sapiens, UniProt Q01543 1-452).
T1 sequence: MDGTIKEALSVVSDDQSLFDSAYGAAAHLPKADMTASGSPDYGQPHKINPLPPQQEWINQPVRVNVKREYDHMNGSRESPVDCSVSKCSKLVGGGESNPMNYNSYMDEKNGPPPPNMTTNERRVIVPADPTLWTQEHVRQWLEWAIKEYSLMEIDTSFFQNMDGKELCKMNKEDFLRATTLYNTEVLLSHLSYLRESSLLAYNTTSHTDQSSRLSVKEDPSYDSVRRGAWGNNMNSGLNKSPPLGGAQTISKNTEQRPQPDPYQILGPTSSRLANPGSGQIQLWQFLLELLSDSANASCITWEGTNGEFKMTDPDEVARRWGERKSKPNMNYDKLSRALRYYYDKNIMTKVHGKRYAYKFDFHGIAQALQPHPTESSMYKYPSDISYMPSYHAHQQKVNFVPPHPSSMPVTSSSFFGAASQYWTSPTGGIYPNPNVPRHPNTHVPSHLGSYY
Conditions: protein: recombinant; tags: N-terminal GST; dsDNA, one strand shown. A digest of the protocol:
(§1)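 The binding signal reported is, for every hexamer, its read frequency for a factor over its read frequency for the tag-only sample. Reads came from pools of yeast-expressed, GST-fused human transcription factors on glutathione beads, barcoded with DNA and mixed with that sample, which were incubated with 200 nmole of a random double-stranded 16-mer DNA library in Tris/NaCl/DTT/glycerol buffer at room temperature for 30 min. After washing, the pools were crosslinked with 0.1% formaldehyde, proximity-ligated with BsaI/T4 ligase for 1 h at 37 °C, PCR-amplified and sequenced on an Illumina NextSeq500.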

The target of another assay is T2, ELK1 (Homo sapiens, UniProt P19419 1-428).
T2 sequence: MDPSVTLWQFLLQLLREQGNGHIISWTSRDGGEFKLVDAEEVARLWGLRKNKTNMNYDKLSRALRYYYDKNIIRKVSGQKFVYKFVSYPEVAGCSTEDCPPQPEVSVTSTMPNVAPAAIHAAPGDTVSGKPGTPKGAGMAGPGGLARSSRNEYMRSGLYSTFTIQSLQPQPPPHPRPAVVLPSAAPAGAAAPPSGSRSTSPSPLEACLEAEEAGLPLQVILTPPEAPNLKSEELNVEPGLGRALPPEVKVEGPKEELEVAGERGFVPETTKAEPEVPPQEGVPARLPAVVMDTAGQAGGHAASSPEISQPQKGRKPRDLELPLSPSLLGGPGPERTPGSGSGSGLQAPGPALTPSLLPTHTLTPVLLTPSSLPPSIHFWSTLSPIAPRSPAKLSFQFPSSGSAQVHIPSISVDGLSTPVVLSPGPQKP
Conditions: protein: recombinant; tags: N-terminal GST; dsDNA, one strand shown. The procedure, abridged:
as §1

The target of the next assay is T3, GABPA (Homo sapiens, UniProt Q06546 1-454).
T3 sequence: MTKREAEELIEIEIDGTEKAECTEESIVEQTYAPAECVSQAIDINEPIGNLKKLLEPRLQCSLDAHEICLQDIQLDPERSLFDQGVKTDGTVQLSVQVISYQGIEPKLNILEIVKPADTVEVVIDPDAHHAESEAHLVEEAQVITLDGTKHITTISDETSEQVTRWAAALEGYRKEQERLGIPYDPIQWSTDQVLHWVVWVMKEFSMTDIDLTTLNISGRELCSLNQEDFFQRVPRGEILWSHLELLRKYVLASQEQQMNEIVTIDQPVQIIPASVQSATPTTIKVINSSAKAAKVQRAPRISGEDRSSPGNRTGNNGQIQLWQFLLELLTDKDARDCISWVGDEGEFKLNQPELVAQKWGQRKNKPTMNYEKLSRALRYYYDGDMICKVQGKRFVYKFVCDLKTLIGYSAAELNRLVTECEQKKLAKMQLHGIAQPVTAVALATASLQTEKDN
Conditions: protein: recombinant; tags: N-terminal GST; dsDNA, one strand shown. A digest of the protocol: as §1

The target in a further assay is T4, ERG (Homo sapiens, UniProt P11308 1-479).
T4 sequence: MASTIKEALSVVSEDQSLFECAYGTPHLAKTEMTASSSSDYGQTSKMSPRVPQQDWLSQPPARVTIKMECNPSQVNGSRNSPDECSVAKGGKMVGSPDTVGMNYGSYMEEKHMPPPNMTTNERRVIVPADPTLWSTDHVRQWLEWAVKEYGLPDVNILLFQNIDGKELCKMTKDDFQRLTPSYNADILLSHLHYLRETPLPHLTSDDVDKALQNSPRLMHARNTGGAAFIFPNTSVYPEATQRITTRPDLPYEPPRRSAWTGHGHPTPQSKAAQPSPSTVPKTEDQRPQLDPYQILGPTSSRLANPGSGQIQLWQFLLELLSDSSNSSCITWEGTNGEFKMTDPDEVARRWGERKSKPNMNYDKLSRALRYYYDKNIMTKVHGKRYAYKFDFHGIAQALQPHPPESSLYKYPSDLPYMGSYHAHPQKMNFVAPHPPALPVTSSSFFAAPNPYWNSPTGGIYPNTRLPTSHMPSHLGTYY
Conditions: protein: recombinant; tags: N-terminal GST; dsDNA, one strand shown. A digest of the protocol:
as §1

A further assay concerns the target ELF1 (Homo sapiens, UniProt P32519 1-619). To be noted: protein: recombinant; tags: N-terminal GST; dsDNA, one strand shown. The procedure, abridged: as §1
A further assay has as its target T5, EHF (Homo sapiens, UniProt Q9NZC4 1-300).
T5 sequence: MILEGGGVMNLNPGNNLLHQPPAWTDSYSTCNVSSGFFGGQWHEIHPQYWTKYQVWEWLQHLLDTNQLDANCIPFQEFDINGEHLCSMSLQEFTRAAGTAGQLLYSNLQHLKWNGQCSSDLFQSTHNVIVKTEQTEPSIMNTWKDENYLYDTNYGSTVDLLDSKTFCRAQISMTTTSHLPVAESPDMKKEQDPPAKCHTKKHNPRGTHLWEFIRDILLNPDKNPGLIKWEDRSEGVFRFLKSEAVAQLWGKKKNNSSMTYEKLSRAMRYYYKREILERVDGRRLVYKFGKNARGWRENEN
To be noted: protein: recombinant; tags: N-terminal GST; dsDNA, one strand shown. A digest of the protocol:
as §1

For the next assay, the target named is SPI1 (Homo sapiens, UniProt P17947 1-270). Conditions: protein: recombinant; tags: N-terminal GST; dsDNA, one strand shown. A digest of the protocol:
as §1

Another assay addresses SPIB (Homo sapiens, UniProt Q01892 1-262). Conditions: protein: recombinant; tags: N-terminal GST; dsDNA, one strand shown. The procedure, abridged:
as §1

In the next assay the target is T6, ELK3 (Homo sapiens, UniProt P41970 1-407).
T6 sequence: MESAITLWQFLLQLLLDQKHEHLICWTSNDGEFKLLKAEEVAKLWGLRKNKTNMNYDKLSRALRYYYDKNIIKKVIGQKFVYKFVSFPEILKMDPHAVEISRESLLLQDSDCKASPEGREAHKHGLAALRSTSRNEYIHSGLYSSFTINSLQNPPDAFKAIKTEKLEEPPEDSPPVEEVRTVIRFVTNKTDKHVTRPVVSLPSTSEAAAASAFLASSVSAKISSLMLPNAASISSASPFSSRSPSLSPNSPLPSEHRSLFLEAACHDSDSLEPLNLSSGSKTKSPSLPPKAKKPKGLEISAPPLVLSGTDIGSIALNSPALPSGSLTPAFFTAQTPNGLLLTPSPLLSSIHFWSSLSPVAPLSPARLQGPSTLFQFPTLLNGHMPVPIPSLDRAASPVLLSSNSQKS
To be noted: protein: recombinant; tags: N-terminal GST; dsDNA, one strand shown. A digest of the protocol:
as §1

A further assay has as its target T7, FEV (Homo sapiens, UniProt Q99581 1-238).
T7 sequence: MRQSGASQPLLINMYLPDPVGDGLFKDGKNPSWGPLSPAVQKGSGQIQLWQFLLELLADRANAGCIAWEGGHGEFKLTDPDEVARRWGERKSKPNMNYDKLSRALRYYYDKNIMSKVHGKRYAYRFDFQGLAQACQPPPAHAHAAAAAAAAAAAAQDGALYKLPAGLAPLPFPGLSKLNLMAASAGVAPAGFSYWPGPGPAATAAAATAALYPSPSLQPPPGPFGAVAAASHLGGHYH
Conditions: protein: recombinant; tags: N-terminal GST; dsDNA, one strand shown. A digest of the protocol: as §1

In a further assay the target is ETV5 (Homo sapiens, UniProt P41161 1-510). To be noted: protein: recombinant; tags: N-terminal GST; dsDNA, one strand shown. A digest of the protocol: as §1
The next assay addresses HSF1 (Homo sapiens, UniProt Q00613 1-529). Conditions: protein: recombinant; tags: N-terminal GST; chain copies: 3; dsDNA, one strand shown. The procedure, abridged:
as §1

The target in the next assay is T8, SPIC (Homo sapiens, UniProt Q8N5J4 1-248).
T8 sequence: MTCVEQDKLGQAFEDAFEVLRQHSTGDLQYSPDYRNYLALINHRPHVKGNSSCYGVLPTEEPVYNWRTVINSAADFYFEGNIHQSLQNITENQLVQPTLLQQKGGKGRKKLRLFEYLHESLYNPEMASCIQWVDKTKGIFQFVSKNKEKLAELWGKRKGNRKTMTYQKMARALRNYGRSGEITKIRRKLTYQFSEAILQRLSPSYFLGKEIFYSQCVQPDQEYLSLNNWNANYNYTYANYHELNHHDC
Conditions: protein: recombinant; tags: N-terminal GST; dsDNA, one strand shown. The procedure, abridged:
as §1

Another assay has as its target ELF4 (Homo sapiens, UniProt Q99607 1-663). To be noted: protein: recombinant; tags: N-terminal GST; dsDNA, one strand shown. A digest of the protocol:
as §1

The target in another assay is T9, ELK4 (Homo sapiens, UniProt P28324-2 1-405).
T9 sequence: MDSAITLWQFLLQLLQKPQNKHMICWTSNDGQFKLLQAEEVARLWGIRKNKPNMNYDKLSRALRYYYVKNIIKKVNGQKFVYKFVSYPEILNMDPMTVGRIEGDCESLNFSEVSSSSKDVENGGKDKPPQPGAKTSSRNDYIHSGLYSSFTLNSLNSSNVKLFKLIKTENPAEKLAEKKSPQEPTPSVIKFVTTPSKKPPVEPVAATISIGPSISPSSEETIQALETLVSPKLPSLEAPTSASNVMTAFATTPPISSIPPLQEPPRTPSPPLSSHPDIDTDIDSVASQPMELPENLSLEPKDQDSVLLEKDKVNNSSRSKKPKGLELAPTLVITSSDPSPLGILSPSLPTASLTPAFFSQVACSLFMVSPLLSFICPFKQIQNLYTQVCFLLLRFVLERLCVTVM
To be noted: protein: recombinant; tags: N-terminal GST; dsDNA, one strand shown. A digest of the protocol:
as §1

The next assay addresses T10, ETV2 (Homo sapiens, UniProt O00321 1-342).
T10 sequence: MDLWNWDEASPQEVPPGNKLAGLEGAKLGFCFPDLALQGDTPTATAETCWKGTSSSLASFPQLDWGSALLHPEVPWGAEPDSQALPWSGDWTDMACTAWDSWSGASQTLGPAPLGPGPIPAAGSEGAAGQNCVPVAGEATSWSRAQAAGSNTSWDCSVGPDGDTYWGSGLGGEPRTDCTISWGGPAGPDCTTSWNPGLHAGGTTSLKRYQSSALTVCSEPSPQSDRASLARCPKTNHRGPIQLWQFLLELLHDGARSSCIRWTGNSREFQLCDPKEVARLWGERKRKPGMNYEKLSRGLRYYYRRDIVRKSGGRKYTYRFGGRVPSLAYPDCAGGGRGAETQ
To be noted: protein: recombinant; tags: N-terminal GST; dsDNA, one strand shown. The procedure, abridged:
as §1

A further assay deals with T11, ELF3 (Homo sapiens, UniProt P78545 1-371).
T11 sequence: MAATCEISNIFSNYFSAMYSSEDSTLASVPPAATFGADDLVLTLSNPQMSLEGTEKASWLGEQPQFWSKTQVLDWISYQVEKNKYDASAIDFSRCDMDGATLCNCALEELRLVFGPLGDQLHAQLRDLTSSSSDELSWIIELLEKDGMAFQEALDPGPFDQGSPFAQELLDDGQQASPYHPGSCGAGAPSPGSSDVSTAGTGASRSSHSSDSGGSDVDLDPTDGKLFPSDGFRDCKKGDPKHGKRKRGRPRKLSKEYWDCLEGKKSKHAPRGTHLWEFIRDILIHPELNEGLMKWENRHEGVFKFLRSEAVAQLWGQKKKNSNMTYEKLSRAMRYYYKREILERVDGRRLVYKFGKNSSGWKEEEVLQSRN
Conditions: protein: recombinant; tags: N-terminal GST; dsDNA, one strand shown. The procedure, abridged:
as §1

In another assay the target is CRX (Homo sapiens, UniProt O43186 1-299). Conditions: protein: recombinant; tags: N-terminal GST; dsDNA, one strand shown. The procedure, abridged:
as §1

The next assay concerns the target ETV1 (Homo sapiens, UniProt P50549 1-477). To be noted: protein: recombinant; tags: N-terminal GST; dsDNA, one strand shown. The procedure, abridged: as §1

ELF1, sequence (P32519 whole entry): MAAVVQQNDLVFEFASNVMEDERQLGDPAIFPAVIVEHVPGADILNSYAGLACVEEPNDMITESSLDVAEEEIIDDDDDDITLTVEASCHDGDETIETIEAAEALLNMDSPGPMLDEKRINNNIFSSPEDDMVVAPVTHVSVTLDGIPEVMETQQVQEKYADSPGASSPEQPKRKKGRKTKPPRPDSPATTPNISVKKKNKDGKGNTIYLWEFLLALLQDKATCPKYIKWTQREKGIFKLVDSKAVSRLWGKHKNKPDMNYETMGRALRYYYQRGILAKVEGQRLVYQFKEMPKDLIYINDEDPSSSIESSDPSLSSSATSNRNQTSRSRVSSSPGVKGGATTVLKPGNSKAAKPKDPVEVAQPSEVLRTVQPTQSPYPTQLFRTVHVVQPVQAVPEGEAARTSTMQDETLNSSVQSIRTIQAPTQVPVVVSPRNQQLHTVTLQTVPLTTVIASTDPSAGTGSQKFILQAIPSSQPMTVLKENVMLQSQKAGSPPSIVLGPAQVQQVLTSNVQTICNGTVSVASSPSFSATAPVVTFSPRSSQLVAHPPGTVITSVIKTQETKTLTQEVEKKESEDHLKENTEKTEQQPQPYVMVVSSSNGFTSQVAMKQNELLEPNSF
ELF4, sequence (Q99607 whole entry): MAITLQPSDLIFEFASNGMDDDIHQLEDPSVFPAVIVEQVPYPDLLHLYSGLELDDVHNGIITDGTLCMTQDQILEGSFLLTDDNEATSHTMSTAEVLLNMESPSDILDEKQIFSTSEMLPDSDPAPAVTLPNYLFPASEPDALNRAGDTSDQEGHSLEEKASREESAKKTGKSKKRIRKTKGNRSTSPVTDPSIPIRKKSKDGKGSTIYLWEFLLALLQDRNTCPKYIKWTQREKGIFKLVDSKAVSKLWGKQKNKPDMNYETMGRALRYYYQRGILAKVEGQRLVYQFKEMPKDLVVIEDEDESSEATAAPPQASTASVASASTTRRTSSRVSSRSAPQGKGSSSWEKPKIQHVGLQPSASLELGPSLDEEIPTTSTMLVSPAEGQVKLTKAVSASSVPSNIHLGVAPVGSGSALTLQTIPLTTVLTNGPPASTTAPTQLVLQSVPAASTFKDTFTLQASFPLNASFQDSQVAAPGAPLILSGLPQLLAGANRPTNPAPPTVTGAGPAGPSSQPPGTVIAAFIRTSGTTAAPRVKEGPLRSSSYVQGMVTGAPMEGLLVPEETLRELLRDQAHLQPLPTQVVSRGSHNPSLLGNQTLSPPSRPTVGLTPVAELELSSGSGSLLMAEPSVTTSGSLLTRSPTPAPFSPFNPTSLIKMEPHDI
CRX, sequence (O43186 whole entry): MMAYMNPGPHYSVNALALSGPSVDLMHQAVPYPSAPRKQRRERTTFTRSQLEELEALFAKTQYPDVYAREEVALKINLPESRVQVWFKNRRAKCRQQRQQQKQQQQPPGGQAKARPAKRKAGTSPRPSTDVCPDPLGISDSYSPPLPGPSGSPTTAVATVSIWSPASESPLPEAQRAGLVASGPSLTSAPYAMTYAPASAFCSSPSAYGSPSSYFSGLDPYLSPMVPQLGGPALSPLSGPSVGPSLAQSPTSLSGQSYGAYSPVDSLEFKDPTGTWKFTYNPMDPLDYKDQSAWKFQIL
HSF1, sequence (Q00613 whole entry): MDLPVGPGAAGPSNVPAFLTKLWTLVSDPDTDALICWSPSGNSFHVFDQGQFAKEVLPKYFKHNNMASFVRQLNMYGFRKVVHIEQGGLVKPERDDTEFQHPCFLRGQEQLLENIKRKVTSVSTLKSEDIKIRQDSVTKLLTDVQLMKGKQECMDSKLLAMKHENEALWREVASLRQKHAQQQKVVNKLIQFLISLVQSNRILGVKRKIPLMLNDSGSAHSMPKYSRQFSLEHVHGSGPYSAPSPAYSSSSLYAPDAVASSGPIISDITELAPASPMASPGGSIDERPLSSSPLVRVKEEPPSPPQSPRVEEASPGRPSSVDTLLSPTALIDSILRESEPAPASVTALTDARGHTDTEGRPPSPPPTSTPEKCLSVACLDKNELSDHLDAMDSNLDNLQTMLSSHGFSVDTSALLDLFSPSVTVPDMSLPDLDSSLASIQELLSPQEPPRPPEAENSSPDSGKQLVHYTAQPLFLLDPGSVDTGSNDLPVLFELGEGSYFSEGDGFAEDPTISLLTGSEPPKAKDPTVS
ETV1, sequence (P50549 whole entry): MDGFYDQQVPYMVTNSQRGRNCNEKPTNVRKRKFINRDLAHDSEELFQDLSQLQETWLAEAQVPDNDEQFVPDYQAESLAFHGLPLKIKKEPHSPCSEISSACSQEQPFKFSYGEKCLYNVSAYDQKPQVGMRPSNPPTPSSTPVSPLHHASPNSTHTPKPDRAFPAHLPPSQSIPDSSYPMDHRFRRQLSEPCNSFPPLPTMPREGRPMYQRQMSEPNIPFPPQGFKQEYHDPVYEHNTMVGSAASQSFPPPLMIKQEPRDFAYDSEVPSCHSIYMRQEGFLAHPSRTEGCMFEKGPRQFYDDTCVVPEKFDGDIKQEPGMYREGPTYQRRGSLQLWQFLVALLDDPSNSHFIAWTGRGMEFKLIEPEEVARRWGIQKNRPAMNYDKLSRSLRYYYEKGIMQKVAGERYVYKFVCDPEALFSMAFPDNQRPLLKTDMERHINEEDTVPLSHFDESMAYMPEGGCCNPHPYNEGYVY
SPIB, sequence (Q01892 whole entry): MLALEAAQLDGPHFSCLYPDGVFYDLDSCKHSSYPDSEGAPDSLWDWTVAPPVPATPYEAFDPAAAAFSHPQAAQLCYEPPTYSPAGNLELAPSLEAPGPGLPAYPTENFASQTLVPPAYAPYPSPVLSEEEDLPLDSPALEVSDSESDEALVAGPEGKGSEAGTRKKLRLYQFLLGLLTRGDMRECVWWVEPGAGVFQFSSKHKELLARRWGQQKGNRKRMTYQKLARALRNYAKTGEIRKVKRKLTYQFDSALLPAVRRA
ETV5, sequence (P41161 whole entry): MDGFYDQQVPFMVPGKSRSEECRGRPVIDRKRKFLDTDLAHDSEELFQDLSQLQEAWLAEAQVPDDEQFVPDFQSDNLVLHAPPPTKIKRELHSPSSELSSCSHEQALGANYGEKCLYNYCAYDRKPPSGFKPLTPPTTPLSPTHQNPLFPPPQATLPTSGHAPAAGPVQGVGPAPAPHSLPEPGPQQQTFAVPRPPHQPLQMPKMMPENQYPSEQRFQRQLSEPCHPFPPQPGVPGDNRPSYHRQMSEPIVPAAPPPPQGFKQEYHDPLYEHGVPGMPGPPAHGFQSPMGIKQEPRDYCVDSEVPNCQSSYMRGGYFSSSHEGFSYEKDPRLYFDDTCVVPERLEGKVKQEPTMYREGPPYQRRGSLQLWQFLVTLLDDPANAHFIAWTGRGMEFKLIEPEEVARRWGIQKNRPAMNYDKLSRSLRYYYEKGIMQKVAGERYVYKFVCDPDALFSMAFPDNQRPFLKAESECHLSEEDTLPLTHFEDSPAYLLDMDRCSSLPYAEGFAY

Take TGTAAA: the binding signal was 1.22 fold enrichment (6-mer frequency, TF over GST control) with FLI1; 1.06 fold enrichment (6-mer frequency, TF over GST control) with ELK1; 1.08 fold enrichment (6-mer frequency, TF over GST control) in the assay with GABPA; 1.15 fold enrichment (6-mer frequency, TF over GST control) with ERG; 1.14 fold enrichment (6-mer frequency, TF over GST control) with ELF1; 1.13 fold enrichment (6-mer frequency, TF over GST control) with EHF. Further, the binding signal with SPI1 was 1.26 fold enrichment (6-mer frequency, TF over GST control); in the assay with SPIB it was 1.2 fold enrichment (6-mer frequency, TF over GST control); with ELK3, 1.09 fold enrichment (6-mer frequency, TF over GST control); with FEV, 1.08 fold enrichment (6-mer frequency, TF over GST control); in the assay with ETV5, 1.16 fold enrichment (6-mer frequency, TF over GST control); in the assay with HSF1, 1.2 fold enrichment (6-mer frequency, TF over GST control). Besides, the binding signal with SPIC was 1.24 fold enrichment (6-mer frequency, TF over GST control); in the assay with ELF4 it was 1.13 fold enrichment (6-mer frequency, TF over GST control); with ELK4, 1.1 fold enrichment (6-mer frequency, TF over GST control); with ETV2 it was 1.16 fold enrichment (6-mer frequency, TF over GST control); with ELF3 it was 1.23 fold enrichment (6-mer frequency, TF over GST control); with CRX, 1.2 fold enrichment (6-mer frequency, TF over GST control). Moreover, in the assay with ETV1, the binding signal is 1.14 fold enrichment (6-mer frequency, TF over GST control).
